Experimental findings from PubChem BioAssay (NCI) are described below.

Among the test systems are DU-145 prostate; K-562 leukemia; MALME-3M melanoma; MDA-MB-231 breast; RXF 393 renal; SF-268 CNS; SF-295 CNS; SF-539 CNS; UACC-257 melanoma; M14 melanoma.
Holding throughout (assay): NCI-60 one-dose screen, 48 h (100 = growth as untreated, 0 = no growth, -100 = all killed)
What all share (conditions): 10 µM unless noted

Compounds without any hit were thinned out: in the full panel of roughly 83,000, 20% have a hit.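 How to read the values: 0–100, growth inhibition (40 = 60% inhibited); 0, no net growth; -100 to 0, cell death (-40 = 40% of starting cells died; -100 = all dead).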 Values without a mark were called inactive. Calls of active or inactive are those of the source. The calls were made as follows: active = growth percent below 10; inactive = the rest.

In the case of `COC[C@]12CCC(C)(C)C[C@H]1C1=CC[C@@H]3[C@@]4(C)CCCNC(C)(C)[C@@H]4CC[C@@]3(C)[C@]1(C)CC2`, the growth in the experiment with DU-145 prostate was -39.8% (active); in the experiment on K-562 leukemia it was -43.7% (active); in the experiment on MALME-3M melanoma it was -68.5% (active); with MDA-MB-231 breast, -53.3% (active); with RXF 393 renal, -93% (active); in the experiment on SF-268 CNS, 33.7%. For the same compound, the growth is -89% (active) in the experiment with SF-295 CNS, -63.7% (active) with SF-539 CNS, -18.5% (active) with UACC-257 melanoma and -67.3% (active) in the experiment with M14 melanoma.

Turning to `COc1cc(-c2nn(C(C)(C)C)cc2-c2ccnc(NCCCNS(=O)(=O)c3ccc(Cl)cc3)n2)ccc1Cl`, the growth was 60.5% with DU-145 prostate; 33.5% in the experiment on K-562 leukemia; 87.9% in the experiment with MALME-3M melanoma; 55.5% with MDA-MB-231 breast; 4.9% (active) with RXF 393 renal; 44.1% in the experiment on SF-268 CNS. The growth with SF-295 CNS is 59.6%; in the experiment with SF-539 CNS it was 84.4%; with UACC-257 melanoma, 82.1%; in the experiment on M14 melanoma, 76.8%.

With `COc1ccc2c(c1)c(-c1cc(N)n3nc(-c4cn(C)c5ccc(OC)cc45)cc3n1)cn2C`, the growth in the experiment on DU-145 prostate is 93.1%; with K-562 leukemia, -16.6% (active); in the experiment with MALME-3M melanoma, 98%; with MDA-MB-231 breast, 78.4%; in the experiment with RXF 393 renal, 128%; in the experiment with SF-268 CNS it was 109%. For the same compound, the growth in the experiment with SF-295 CNS is 98.9%; in the experiment on SF-539 CNS, 94.9%; with UACC-257 melanoma, 110%; in the experiment on M14 melanoma, 111%.

For the compound `CCOc1ccc(C(=O)Nc2ncc(Cc3ccc(F)cc3)s2)cc1`, the growth in the experiment on DU-145 prostate is 28.8%; in the experiment with K-562 leukemia it was 9.95% (active); with MALME-3M melanoma it was 63.6%; with MDA-MB-231 breast, 36%; with RXF 393 renal, 1.11% (active); in the experiment on SF-268 CNS, 53.6%. Moreover, the growth was 4.39% (active) in the experiment on SF-295 CNS, 1.96% (active) in the experiment with SF-539 CNS, 77.7% with UACC-257 melanoma and 15.4% with M14 melanoma.

Consider `Cc1ccc(NC(=O)CNc2cc(C(N)=O)cc(F)c2C)c(Cl)c1`, for which the growth was 87.2% with DU-145 prostate; 94.2% in the experiment with K-562 leukemia; 106% with MALME-3M melanoma; 67% in the experiment with MDA-MB-231 breast; 36.2% with RXF 393 renal; 81.7% with SF-268 CNS. Besides, the growth with SF-295 CNS is 101%; with SF-539 CNS it was 89.8%; in the experiment with UACC-257 melanoma, 107%; in the experiment with M14 melanoma it was 103%.

For the compound `COc1cc(-c2nc(SC(C)C)n(C(C)C)c(=O)c2C#N)ccc1OCc1ccccc1`, the growth with DU-145 prostate is 99.1%; with K-562 leukemia, 38.8%; in the experiment with MALME-3M melanoma, 82.4%; in the experiment on MDA-MB-231 breast, 75.7%; with RXF 393 renal, 91.1%; with SF-268 CNS, 85.6%. For the same compound, the growth with SF-295 CNS is 80.3%; with SF-539 CNS, 64.6%; in the experiment with UACC-257 melanoma, 101%; in the experiment on M14 melanoma, 105%.

With `CN1CCN(Cc2ccc(NC(=O)c3cncc(C#Cc4cnc5ccc(NCCCO)nn45)c3)cc2C(F)(F)F)CC1`, the growth with DU-145 prostate is -16.5% (active); in the experiment with K-562 leukemia, 0.484% (active); in the experiment on MALME-3M melanoma, -56.1% (active); in the experiment with MDA-MB-231 breast it was 12.2%; in the experiment on RXF 393 renal, -89% (active); with SF-268 CNS, -44.4% (active). The growth was -12.1% (active) in the experiment with SF-295 CNS, -78.1% (active) in the experiment with SF-539 CNS, -43.8% (active) in the experiment with UACC-257 melanoma and -91% (active) in the experiment with M14 melanoma.

As to `O=C(Nc1ccc2c(ccn2Cc2ccccn2)c1)c1cnccn1`, the growth in the experiment on DU-145 prostate is 95.6%; in the experiment with K-562 leukemia, 107%; in the experiment on MALME-3M melanoma, 106%; in the experiment with MDA-MB-231 breast it was 86.7%; with RXF 393 renal, 47.8%; with SF-268 CNS, 84.1%. Moreover, the growth is 97.5% in the experiment on SF-295 CNS, 96.4% in the experiment with SF-539 CNS, 102% with UACC-257 melanoma and 106% in the experiment on M14 melanoma.

For `Oc1[nH]c2ccccc2c1Nn1c(N=N/C=c2/ccc3c(c2)C=NN=3)n[nH]c1=S`, the growth with DU-145 prostate is 99.1%; in the experiment on K-562 leukemia, 101%; in the experiment with MALME-3M melanoma, 109%; in the experiment with MDA-MB-231 breast, 75.6%; with RXF 393 renal, 85.4%; with SF-268 CNS, 96.9%. For the same compound, the growth is 106% with SF-295 CNS, 94% in the experiment with SF-539 CNS, 110% in the experiment with UACC-257 melanoma and 106% in the experiment with M14 melanoma.

Take `CCNC(=O)N1CCc2cc(OC)c(OCCc3ccc(OC)cc3)cc2C1c1ccc([N+](=O)[O-])cc1C` (stereo not given): the growth is 20.7% in the experiment with DU-145 prostate; 13.7% with K-562 leukemia; 63.8% with MALME-3M melanoma; 17.7% with MDA-MB-231 breast; -9.58% (active) with RXF 393 renal; 32% in the experiment on SF-268 CNS. Also, the growth was 10.8% in the experiment with SF-295 CNS, 9.83% (active) with SF-539 CNS, 46.6% in the experiment with UACC-257 melanoma and 23.4% in the experiment with M14 melanoma.

As for `Cc1cc(-c2ccc(Cl)cc2)n(Cc2nnc(SCC(=O)Nc3ccc(S(N)(=O)=O)cc3)n2C2CCCCC2)n1`, the growth in the experiment with DU-145 prostate is 117%; in the experiment with K-562 leukemia, 104%; in the experiment with MALME-3M melanoma, 87%; in the experiment with MDA-MB-231 breast it was 106%; in the experiment with RXF 393 renal, 110%; in the experiment on SF-268 CNS, 113%. Moreover, the growth in the experiment with SF-295 CNS was 98%; with SF-539 CNS it was 103%; with UACC-257 melanoma, 101%; with M14 melanoma, 99.8%.

In the case of `CCNC(=O)N1CCc2cc(OC)c(OCCc3ccc(OC)nc3)cc2C1c1ccc(OC)cc1C` (stereo not given), the growth in the experiment with DU-145 prostate is 40.6%; with K-562 leukemia, 20%; in the experiment on MALME-3M melanoma it was 49.5%; in the experiment on MDA-MB-231 breast, 52.8%; in the experiment on RXF 393 renal, 24.7%; in the experiment on SF-268 CNS, 32.9%. Further, the growth in the experiment on SF-295 CNS was 18.2%; with SF-539 CNS, 22.6%; with UACC-257 melanoma, 47%; with M14 melanoma, 29.7%.

On to `COc1ccc(-c2nc3cc(Cl)c(Cl)cc3n2CC(=O)N=Nc2c(O)[nH]c3ccc(OC)cc23)cc1`, for which the growth with DU-145 prostate is 5.81% (active); in the experiment with K-562 leukemia it was 49.2%; with MALME-3M melanoma, 41.2%; with MDA-MB-231 breast, 52%; in the experiment on RXF 393 renal it was -29.8% (active); in the experiment with SF-268 CNS, 78.3%. In addition, the growth in the experiment on SF-295 CNS was 66.5%; with SF-539 CNS it was 47.2%; in the experiment with UACC-257 melanoma, 87.9%; in the experiment with M14 melanoma, 56.8%.
